“And” between values parts separate entries of the source, which are not always exact repeats. Equal values may be shown once. Compounds without any hit were thinned out: in the full panel of roughly 83,000, 20% have a hit.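 96-well plates, one dose, 48 hours. Percent growth reported; active if below 10.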 The source made the active and inactive calls.
These compounds were tested on TK-10 renal (assay: NCI-60 one-dose screen, 48 h (100 = growth as untreated, 0 = no growth, -100 = all killed)). Settings: 10 µM unless noted.

Compound	growth
O=C(CCc1ccccc1)ON1C(=S)NC(c2ccccc2)(c2ccccc2)C1=S	-6.92% [100 µM] (active) and -21.7% [100 µM] (active)
CC1(C)CCC[C@]2(C)[C@@H](C=O)C(C=O)=CC[C@@H]12	-6.19% [100 µM] (active) and -33.3% [100 µM] (active)
Cc1cc(O)c2c(c1)C(=O)C(c1c(C)cc3c(c1O)C(=O)C1OC1C3=O)=CC2=O (centres undefined)	-99.7% [100 µM] (active) and -86.5% [100 µM] (active)
CCOC(=O)C1C(C(C)C)C2(C#N)C(=N)OC1(C)C2(C#N)C#N (centres undefined)	5.66% [100 µM] (active) and -73.8% [100 µM] (active)
C=c1c2ccccc2oc2nc3[nH]c(N)c(C#N)c(N)c3c(=N)c12	43.9% [100 µM] (inactive) and -12.1% [100 µM] (active)
COc1ccc(OC)c(Cc2cnc3nc(N)nc(N)c3c2C)c1	27.5% [100 µM] (inactive) and -100% [100 µM] (active)
COC(=O)[C@]1(C)CCC[C@@]2(C)[C@@H]3C[C@@H]4[C@H]5C[C@@]3(CC[C@@H]21)C[C@@]45C	-88.2% [100 µM] (active) and -65.7% [100 µM] (active)
C[C@@H]1CCC([C@@H](C)[C@H]2CC[C@H]3[C@@H]4CC[C@H]5C[C@@H](O)CC[C@]5(C)[C@H]4CC[C@]23C)=NC1	27.5% [100 µM] (inactive) and -69% [100 µM] (active)
CC1=CC[C@@H]2[C@@H](CC[C@@]2(C)O)C(C)(C)[C@H]1CC[C@@H]1[C@@]2(C)CCC(=O)C(C)(C)O[C@@H]2CC[C@]1(C)O	10.2% [100 µM] (inactive) and -99.3% [100 µM] (active)
